# Assay results reported in PubChem BioAssay AID896 (National Center for Advancing Translational Sciences (NCATS), 2007).
# The other results are listed elsewhere or left out. Results filed as inconclusive are left out.
# Assay: Confirmation Concentration-Response Assay for Allosteric/Competitive Inhibitors of Caspase-1
# Conditions: purified caspase-1, fluorogenic substrate cleavage; compound fluorescence baseline read; at 57.5 µM
# Description: NIH Molecular Libraries Screening Centers Network [MLSCN]
# NIH Chemical Genomics Center [NCGC]
# PI Name: Dr. James Wells,
# Dr. Enrique Perez-Paya, Dr.Janice Williams, Dr. Dennis Wolan, a person
# The caspases (Cysteine Aspartyl Protease) comprise a related family of 14 dimeric proteases that are critical mediators of apoptosis (programmed cell death) and inflammation. The caspases represent an important class of drug targets for stroke, ischemia, cancer and inflammatory diseases. […] One goal of this project was to identify compounds that act as allosteric inhibitors via stabilizing the procaspase form of the enzyme. […]
# The biochemical assay was configured using purified caspase 1 at a high enzyme concentration to promote formation of the homodimers and thus facilitate the identification of allosteric inhibitors. […] After initiation of the assay with substrate the plates were rapidly read using an automated robotic system (Kalypsys, Inc.) to maintain consistent timing. […] Product formation was also measured after 1 hour. […]
# Caspase 1 was prepared in buffer (50 mM HEPES pH 7.5, 50 mM KCl, 200 mM NaCl, 10 mM DTT, 0.1% CHAPS) at a concentration of 66.6 nM and 3 uL was dispensed to all wells using black solid Kalypsys 1536-well plates. […] The plates were then exposed using 405 nm excitation/520 nm emission filters for 4 sec and read at 20 sec intervals for 3 min. […]
row,SMILES,baseline fluorescence
1,Cc1nc2c(C(=O)NCc3ccc4c(c3)OCO4)c[nH]n2c(=O)c1Cc1ccccc1F,-1.24%
